28 molecules from PubChem BioAssay (NCI) can be followed below.

Molecules are shown by their SMILES. The panel holds about 83,000 compounds, 20% with a hit somewhere; the sample as a whole holds those more often.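 Plates (96-well) were seeded with cells, treated with compound at one concentration, and incubated for 48 hours before percent growth was determined.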 The source made the active and inactive calls. Rule for the calls: active = growth percent below 10; inactive = the rest.

The test system of this assay is MDA-MB-468 breast. Put plainly: NCI-60 one-dose screen, 48 h (100 = growth as untreated, 0 = no growth, -100 = all killed). The settings on record: 10 µM unless noted.
For `CC1=NN(c2nc(SCC(=O)Nc3nc4ccc(C)cc4s3)nc(-c3ccccc3)c2C#N)C(=O)C1`, the growth is 111% (inactive).

For `COC(=O)c1nc(-c2ccccc2)oc1S(=O)(=O)NCC(c1ccc(Cl)cc1)N1CCOCC1` (stereo not drawn), the growth is 29.9% (inactive). As to `Cn1cc(-c2csc(-c3cn(C(=O)OC(C)(C)C)c4ccc(Br)cc34)n2)c2cccnc21`, the growth is 104% (inactive). As to `O=C(Cn1cc(-c2ccccc2)nn1)Nc1nc(-c2ccc(Cl)cc2)cs1`, the growth is 92.6% (inactive). For `CCOC(=O)c1c(Nc2ccccc2)nn2c(-c3ccc(OC)cc3)ccnc12` the value was 91.1% (inactive). For `O=C1c2ccccc2C(=O)c2c1c(C(=O)NCc1ccccc1)c1ccccn21` the value was 101% (inactive); for `CC1(n2nnnc2N2CCCN(c3ncccc3N)CC2)CCC1`, 93% (inactive); for `Nc1c(C(=O)Nc2cccc3ccccc23)sc2nc3c(cc12)CCCC3`, 35% (inactive). For `O=C1/C(=C/c2cccc([N+](=O)[O-])c2)COc2ccc(O)cc21`, the growth is 36.9% (inactive).

For `O=C1Nc2ccccc2/C1=C/c1cn(C[C@@H](O)Cn2c3ccccc3c(=O)c3ccccc32)c2ccccc12`, the growth is 79.6% (inactive). `CC(CN(C)C)Oc1ccc(OC(C)CN(C)C)c2c1C(=O)c1ccccc1C2=O` (stereo not drawn): the growth was 33.2% (inactive). Take `NS(=O)(=O)c1cccc(Nc2nc(SCC(=O)c3ccc(Cl)cc3)nc3ccccc23)c1`: the growth is 80.1% (inactive).

For `CCOC(=O)c1cc(C(=O)c2cc(OC)cc(OC)c2)n2ccccc12`, the growth is 30.2% (inactive).

For `Cc1ccc(-c2nc(SCC(=O)Nc3nc(-c4ccc(Cl)cc4)cs3)[nH]c(=O)c2C#N)cc1`, the growth was 117% (inactive).

`COc1ccc(-c2cnnn2-c2nonc2-n2cccc2)cc1`: the growth was 4.28% (active).

As for `Cc1ccc(-c2cc3nc(C(Cl)Cl)nc(-c4cccnc4)n3n2)cc1`, the growth is -61.5% (active). Consider `O=C1/C(=C/c2ccc(Oc3ccccc3)cc2)N=C(c2ccccc2)N1CCc1cccs1`, for which the growth was 108% (inactive). The result for `CC(C)CCSC1=CC(=O)c2ccccc2C1=O` reads -84.1% (active). For `CC(=O)Nc1ccc(S(=O)(=O)c2ccnc3cc(Cl)ccc23)cc1` the value was 9.85% (active); for `O=C(Nc1ccc(F)cc1F)c1cc(Cl)ccc1O`, -4.07% (active); for `COc1cc2nc(Nc3cccc(NC(C)=O)c3)nc(N)c2cc1OC`, 88.8% (inactive). Regarding `Clc1ccc(Cn2cc(-c3nc4ccc(Br)nc4n3Cc3ccc(Cl)cc3)c3cccnc32)cc1`, the growth was 60.7% (inactive). The result for `COc1ccc(S(=O)(=O)NCCCNc2nccc(-n3ccc4cccnc43)n2)cc1` reads 76.2% (inactive). The result for `C=C1C(=O)O[C@H]2[C@H]1CC/C(COC(=O)c1ccccc1)=C\CC[C@@]1(C)O[C@@H]21` reads -28.7% (active); that for `C#CC(F)(F)[C@]1(O)CC[C@H]2[C@@H]3CCC4=CC(=O)CCC4=C3[C@@H](c3ccc(C(C)=O)cc3)C[C@@]21C`, 81.3% (inactive); that for `S=c1[nH]nc(Cn2c3ccccc3c3ccncc32)o1`, 115% (inactive).

`CCCCNC(=O)Oc1ccc(/C(=C(\C)c2ccccc2)c2ccc(OCCN3CCCCC3)cc2)cc1`: the growth was 66.8% (inactive).

As to `COC(=O)c1c2c(c(C)[n+]([O-])c1C)C(=O)C(NCc1ccc(Br)cc1)=CC2=O`, the growth was -16.6% (active).
